# Like-named read-outs stand apart in the source and are kept apart here.
# Columns and labels:
# AAK1 = system: AAK1; design: species or system human, MV4-11 + K-562 + COLO205 + SK-N-BE2 + OVCAR-8; settings: read-out: apparent Kd, n = 1
# BMP2K = system: BMP2K; design: species or system human, MV4-11 + K-562 + COLO205 + SK-N-BE2 + OVCAR-8; settings: read-out: apparent Kd, n = 1
# CLK1 = system: CLK1; design: species or system human, MV4-11 + K-562 + COLO205 + SK-N-BE2 + OVCAR-8; settings: read-out: apparent Kd, compound concentrations: 100 nM and 1000 nM (sheet 'Samples'), n = 1
# CLK4 = system: CLK4; design: species or system human, MV4-11 + K-562 + COLO205 + SK-N-BE2 + OVCAR-8; settings: read-out: apparent Kd, n = 1
# DYRK1A = system: DYRK1A; design: species or system human, MV4-11 + K-562 + COLO205 + SK-N-BE2 + OVCAR-8; settings: read-out: apparent Kd, compound concentrations: 100 nM and 1000 nM (sheet 'Samples'), n = 1
# MELK = system: MELK; design: species or system human, MV4-11 + K-562 + COLO205 + SK-N-BE2 + OVCAR-8; settings: read-out: apparent Kd, n = 1
# MYLK3 = system: MYLK3; design: species or system human, MV4-11 + K-562 + COLO205 + SK-N-BE2 + OVCAR-8; settings: read-out: apparent Kd, n = 1
# Q6ZSR9 = Q6ZSR9 (human, UniProt Q6ZSR9); design: species or system MV4-11 + K-562 + COLO205 + SK-N-BE2 + OVCAR-8; settings: read-out: apparent Kd, n = 1
# RET = system: RET; design: species or system human, MV4-11 + K-562 + COLO205 + SK-N-BE2 + OVCAR-8; settings: read-out: apparent Kd, n = 1
# CDKL5 = system: CDKL5; design: species or system human, MV4-11 + K-562 + COLO205 + SK-N-BE2 + OVCAR-8; settings: read-out: apparent Kd, n = 1
# FLT3 = system: FLT3; design: species or system human, MV4-11 + K-562 + COLO205 + SK-N-BE2 + OVCAR-8; settings: read-out: apparent Kd, n = 1
# FLT4 = system: FLT4; design: species or system human, MV4-11 + K-562 + COLO205 + SK-N-BE2 + OVCAR-8; settings: read-out: apparent Kd, n = 1
# GSK3A = system: GSK3A; design: species or system human, MV4-11 + K-562 + COLO205 + SK-N-BE2 + OVCAR-8; settings: read-out: apparent Kd, compound concentrations: 100 nM and 1000 nM (sheet 'Samples'), n = 1
# GSK3B = system: GSK3B; design: species or system human, MV4-11 + K-562 + COLO205 + SK-N-BE2 + OVCAR-8; settings: read-out: apparent Kd, compound concentrations: 100 nM and 1000 nM (sheet 'Samples'), n = 1
# NUAK1 = system: NUAK1; design: species or system human, MV4-11 + K-562 + COLO205 + SK-N-BE2 + OVCAR-8; settings: read-out: apparent Kd, n = 1
# GAK = system: GAK; design: species or system human, MV4-11 + K-562 + COLO205 + SK-N-BE2 + OVCAR-8; settings: read-out: apparent Kd, n = 1
# CSNK2A1;CSNK2A3 = system: CSNK2A1;CSNK2A3; design: species or system human, MV4-11 + K-562 + COLO205 + SK-N-BE2 + OVCAR-8; settings: read-out: apparent Kd, n = 1
# CSNK2A2 = system: CSNK2A2; design: species or system human, MV4-11 + K-562 + COLO205 + SK-N-BE2 + OVCAR-8; settings: read-out: apparent Kd, n = 1
# PAK4 = system: PAK4; design: species or system human, MV4-11 + K-562 + COLO205 + SK-N-BE2 + OVCAR-8; settings: read-out: apparent Kd; compound concentrations:100 nM and 1000 nM (sheet 'Samples'); n = 1
# PRKD2 = system: PRKD2; design: species or system human, MV4-11 + K-562 + COLO205 + SK-N-BE2 + OVCAR-8; settings: read-out: apparent Kd, n = 1
# [1] = compound concentrations:100 nM and 1000 nM (sheet 'Samples')
# Q6ZSR9, sequence (Q6ZSR9 whole entry, looked up): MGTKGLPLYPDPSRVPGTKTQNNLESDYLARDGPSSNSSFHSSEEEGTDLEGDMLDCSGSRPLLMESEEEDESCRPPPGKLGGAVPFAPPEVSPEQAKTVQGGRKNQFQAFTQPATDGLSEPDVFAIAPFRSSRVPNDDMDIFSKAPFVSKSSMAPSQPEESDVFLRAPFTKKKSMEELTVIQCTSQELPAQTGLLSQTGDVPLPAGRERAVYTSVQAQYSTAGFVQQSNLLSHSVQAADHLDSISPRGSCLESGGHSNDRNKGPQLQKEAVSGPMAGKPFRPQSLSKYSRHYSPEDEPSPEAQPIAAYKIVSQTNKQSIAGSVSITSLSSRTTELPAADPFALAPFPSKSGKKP
compound,measurement,setting,value
CNc1nccc(-c2ccc3c(N)n[nH]c3c2)n1 [GSK2206003A],potency estimated from few doses,"AAK1; compound concentrations: 100 nM and 1000 nM (sheet 'Samples'), CATDS: 0.11797009071744601",108 nM
same,potency estimated from few doses,"BMP2K; compound concentrations: 100 nM and 1000 nM (sheet 'Samples'), CATDS: 5.7170227951540302E-2",897 nM
same,potency estimated from few doses,CLK1; CATDS: 0.21779714475359599,36.5 nM
same,potency estimated from few doses,"CLK4; compound concentrations: 100 nM and 1000 nM (sheet 'Samples'), CATDS: 0.18290440862860499",48 nM
same,potency estimated from few doses,DYRK1A; CATDS: 5.2030559523690803E-2,1370 nM
same,potency estimated from few doses,"MELK; compound concentrations: 100 nM and 1000 nM (sheet 'Samples'), CATDS: 0.103385588540624",145 nM
same,potency estimated from few doses,"MYLK3; compound concentrations: 100 nM and 1000 nM (sheet 'Samples'), CATDS: 6.3436586084605395E-2",601 nM
same,potency estimated from few doses,"Q6ZSR9; compound concentrations: 100 nM and 1000 nM (sheet 'Samples'), CATDS: 0.14345562945172299",73.1 nM
same,potency estimated from few doses,"RET; compound concentrations: 100 nM and 1000 nM (sheet 'Samples'), CATDS: 0.14057536576690199",76 nM
COc1cc[nH]c1/C=C1\C(=O)Nc2ccc([N+](=O)[O-])c(N3CC[C@@H](O)C3)c21 [RO0504985-000],potency estimated from few doses,"AAK1; compound concentrations: 100 nM and 1000 nM (sheet 'Samples'), CATDS: 0.119322014743116",46.2 nM
same,potency estimated from few doses,"BMP2K; compound concentrations: 100 nM and 1000 nM (sheet 'Samples'), CATDS: 0.146188418361926",33 nM
same,potency estimated from few doses,"CDKL5; compound concentrations: 100 nM and 1000 nM (sheet 'Samples'), CATDS: 0.118567124910979",46.7 nM
same,potency estimated from few doses,"FLT3; compound concentrations: 100 nM and 1000 nM (sheet 'Samples'), CATDS: 3.5682803402027001E-2",989 nM
same,potency estimated from few doses,"FLT4; compound concentrations: 100 nM and 1000 nM (sheet 'Samples'), CATDS: 3.5350973360848997E-2",1020 nM
same,potency estimated from few doses,GSK3A; CATDS: 6.9215882134984696E-2,143 nM
same,potency estimated from few doses,GSK3B; CATDS: 8.07850710279054E-2,99.7 nM
same,potency estimated from few doses,"NUAK1; compound concentrations: 100 nM and 1000 nM (sheet 'Samples'), CATDS: 0.113358948941002",50.6 nM
same,potency estimated from few doses,"Q6ZSR9; compound concentrations: 100 nM and 1000 nM (sheet 'Samples'), CATDS: 0.13185454777653499",39 nM
CCC(CC)(CC)n1cnc2c(N)ncnc21 [SKF-97620],potency estimated from few doses,"AAK1; compound concentrations: 100 nM and 1000 nM (sheet 'Samples'), CATDS: 2.5595683701841399E-2",1620 nM
same,potency estimated from few doses,CLK1; CATDS: 2.7794407506576899E-2,1260 nM
same,potency estimated from few doses,"CLK4; compound concentrations: 100 nM and 1000 nM (sheet 'Samples'), CATDS: 2.9101207913204901E-2",1100 nM
CNCC1CCn2c(c(C3=C(c4cn(C)c5ccccc45)C(=O)NC3=O)c3ccccc32)C1 (centres unmarked) [RO0318676-000],potency estimated from few doses,"AAK1; compound concentrations: 100 nM and 1000 nM (sheet 'Samples'), CATDS: 2.7439250549300399E-2",1910 nM
same,potency estimated from few doses,"GAK; compound concentrations: 100 nM and 1000 nM (sheet 'Samples'), CATDS: 3.3618066019117501E-2",961 nM
same,potency estimated from few doses,GSK3A; CATDS: 6.7317846208259105E-2,171 nM
same,potency estimated from few doses,GSK3B; CATDS: 7.2494529815898601E-2,146 nM
same,potency estimated from few doses,"Q6ZSR9; compound concentrations: 100 nM and 1000 nM (sheet 'Samples'), CATDS: 2.7484619244742201E-2",1890 nM
Cl.Cl.NC[C@H](CC1CCCCC1)NC(=O)c1ccc(-c2ccnc3[nH]ccc23)s1.NC[C@H](CC1CCCCC1)NC(=O)c1ccc(-c2ccnc3[nH]ccc23)s1 [GSK1581428A],potency estimated from few doses,AAK1; [1],54.5 nM
same,potency estimated from few doses,Q6ZSR9; [1],62.7 nM
COc1cc[nH]c1/C=C1\C(=O)Nc2ccc(F)c(C#C[C@@H](O)[C@@H](N)[C@@H](C)O)c21 [RO0283120-000],potency estimated from few doses,AAK1; [1],171 nM
same,potency estimated from few doses,BMP2K; [1],84.3 nM
same,potency estimated from few doses,CDKL5; [1],32.4 nM
same,potency estimated from few doses,CLK4; [1],1360 nM
same,potency estimated from few doses,CSNK2A1;CSNK2A3; [1],750 nM
same,potency estimated from few doses,CSNK2A2; [1],497 nM
same,potency estimated from few doses,FLT3; [1],59.3 nM
same,potency estimated from few doses,FLT4; [1],1670 nM
same,potency estimated from few doses,GAK; [1],868 nM
same,potency estimated from few doses,MELK; [1],679 nM
same,potency estimated from few doses,MYLK3; [1],827 nM
same,potency estimated from few doses,NUAK1; [1],20.3 nM
same,potency estimated from few doses,PAK4,350 nM
same,potency estimated from few doses,PRKD2; [1],278 nM
same,potency estimated from few doses,Q6ZSR9; [1],208 nM
same,potency estimated from few doses,RET; [1],117 nM
NS(=O)(=O)c1ccc(N/N=C2\C(=O)Nc3ccc(-c4cnco4)cc32)cc1 [GW276655_KCGS],potency estimated from few doses,AAK1; [1],1180 nM
same,potency estimated from few doses,BMP2K; [1],518 nM
same,potency estimated from few doses,MYLK3; [1],988 nM
same,potency estimated from few doses,Q6ZSR9; [1],782 nM
Cl.Nc1nc(-c2ccc3c(c2)C(=Cc2cc(Br)c(O)c(Br)c2)C(=O)N3)cs1 [GW407323A],potency estimated from few doses,"AAK1; compound concentrations: 100 nM and 1000 nM (sheet 'Samples'), CATDS: 6.1735676660854701E-2",169 nM
same,potency estimated from few doses,"BMP2K; compound concentrations: 100 nM and 1000 nM (sheet 'Samples'), CATDS: 9.5342393431140995E-2",73.6 nM
same,potency estimated from few doses,"CDKL5; compound concentrations: 100 nM and 1000 nM (sheet 'Samples'), CATDS: 9.5267986760985093E-2",73.7 nM
same,potency estimated from few doses,CLK1; CATDS: 4.62979117088285E-2,333 nM
same,potency estimated from few doses,"CLK4; compound concentrations: 100 nM and 1000 nM (sheet 'Samples'), CATDS: 8.6707828980110799E-2",87 nM
same,potency estimated from few doses,"CSNK2A1;CSNK2A3; compound concentrations: 100 nM and 1000 nM (sheet 'Samples'), CATDS: 5.7367661207528599E-2",199 nM
same,potency estimated from few doses,"CSNK2A2; compound concentrations: 100 nM and 1000 nM (sheet 'Samples'), CATDS: 4.5506088174881797E-2",349 nM
same,potency estimated from few doses,DYRK1A; CATDS: 7.6450134498411204E-2,110 nM
same,potency estimated from few doses,"MYLK3; compound concentrations: 100 nM and 1000 nM (sheet 'Samples'), CATDS: 0.25523575381679198",17.2 nM
same,potency estimated from few doses,"PRKD2; compound concentrations: 100 nM and 1000 nM (sheet 'Samples'), CATDS: 3.4430997277348899E-2",812 nM
same,potency estimated from few doses,"Q6ZSR9; compound concentrations: 100 nM and 1000 nM (sheet 'Samples'), CATDS: 5.6700337610390401E-2",204 nM
COc1ccc(-n2cnc3c(N)ncnc32)cc1 [SKF-97236],potency estimated from few doses,"FLT3; compound concentrations: 100 nM and 1000 nM (sheet 'Samples'), CATDS: 0.20462680651790399",598 nM
Cl.Cl.Cl.c1ccc(Oc2ccc(Nc3ccnc4cc(-c5ccc(CN6CCNCC6)o5)ccc34)cc2)nc1.c1ccc(Oc2ccc(Nc3ccnc4cc(-c5ccc(CN6CCNCC6)o5)ccc34)cc2)nc1 [GW567142A],potency estimated from few doses,"FLT3; compound concentrations: 100 nM and 1000 nM (sheet 'Samples'), CATDS: 3.3367464965841198E-2",294 nM
same,potency estimated from few doses,"MYLK3; compound concentrations: 100 nM and 1000 nM (sheet 'Samples'), CATDS: 1.6491067951183699E-2",2320 nM

# — article PMC11062922 (Nature Chemical Biology, 2023)
